High-throughput results (PubChem)
HCV inhibitor: inhibitors of hepatitis C virus infection. Huh7.5.1 HCVcc-Cre infection, luciferase reporter, 44 h. 3.4% of 340,000 active. Potency, µM (doses to about 41.8 µM), for the others: at the highest dose activity change, negative = inhibition, usual class: inhibitors; also: potency is read from the fitted curve at half-maximal effect; % is scaled to controls: 0 for no effect and ±100 for the full control effect
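Luciferase read-out (15 sec integration) after a 15 min room-temperature substrate step quantifies HCVcc-Cre infection. Cells, 1,000 per well, had compound added 4 h post-plating, then virus at ~0.5 moi, and were cultured 44 h.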
Shiga inhibitor: blocks Shiga toxin action in Vero cells; 9.2% of 290,000 active; AID 2315; inhibition, % at 38.7 µM; Vero cells, Shiga toxin protein synthesis inhibition reporter; in the data active = inhibition mostly above about 28%, no sharp cut-off; inactive = mostly below about 43%; also: 0% is about no effect
Pf growth 48h: inhibits P. falciparum growth in the first generation, 48 h; P. falciparum luciferase growth in erythrocytes, 48 h; Potency, µM (top dose mostly 28.7 µM), for inactives: at the highest dose activity change, negative = inhibition, most hits filed as inhibitors; 5.9% of 310,000 active; AID 504832; also: potency is read from the fitted curve at half-maximal effect; % is scaled to controls: 0 for no effect and ±100 for the full control effect
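Compounds are pin-transferred into medium, infected erythrocytes (2% hematocrit, 0.1% parasitemia final) are added, and plates sit one parasite generation at 37 C in 5% CO2. Detection reagent is then added and luminescence measured.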
Cycloheximide cs: counter-screen hit for Shiga toxin inhibitors, cycloheximide; max response, %; 12% of 300,000 active; AID 2314; cell reporter, cycloheximide protein synthesis inhibition counterscreen; in the data active = max response mostly above about 13%, no sharp cut-off; inactive = mostly below about 14%; also: read at 38.3 µM for the half of the compounds with a filed dose; 0% is about no effect
AMA1-RON2 inh: disrupts binding of P. falciparum AMA1 to RON2. AlphaScreen AMA1-biotinylated RON2 peptide binding. Potency, µM (doses to about 58.2 µM), inactives show at the highest dose activity change, negative = inhibition, most hits filed as inhibitors. 0.2% of 360,000 active. AID 720542;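 also: potency is read from the fitted curve at half-maximal effect; 0% = vehicle wells and -100% = peptide control; nearly all actives have a fitted effect of over 45% in size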
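AMA1 (3D7) with his tag at 25 nM final met compounds first, then biotinylated RON2 peptide at 25 nM; detection used donor plus acceptor beads, 10 µg/mL apiece, read by AlphaScreen after 30 min at room temperature.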
Pf growth 96h: P. falciparum growth inhibition at 96 hour, primary screen for plastid delayed-death inhibitors; P. falciparum luciferase reporter growth, 96 h; Potency, µM (series often up to 28.7 µM), for the others: at the top dose activity change, negative = inhibition, actives largely listed as inhibitors; 6.9% of 320,000 active; also: potency is read from the fitted curve at half-maximal effect; % is scaled to controls: 0 for no effect and ±100 for the full control effect
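Parasite growth measured via integrated firefly luciferase reporter in P. falciparum. Infected erythrocytes at 2% hematocrit, 0.05% parasitemia final were treated 96 hours at 37 C under 5% CO2, and luminescence was read.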
* hit, by the source's call; ? = inconclusive; . = no result shown; + = active, no number; [ ] = dose if it differs, or a comment. Most compounds without a hit are left out; they make up all but 21% or so of the library. Unless noted, calls follow the shape of the dose curve; as a rule, active = well fitted curve in the direction sought with a large enough effect; inconclusive = small, poorly fitted or top-dose-only effect, or another doubt; inactive = no such curve, though single readings can be large; an effect the other way counts as inactive or inconclusive.

SMILES	HCV inhibitor	Shiga inhibitor	Pf growth 48h	Cycloheximide cs	AMA1-RON2 inh	Pf growth 96h
O=C(Nc1ccc(Cl)c(Cl)c1)Nc1cc(C(=O)NC2CC2)ccc1Cl	?	-5	13µM*	-2	.	?
Cc1csc2nc(CNC(=O)c3ccco3)cn12	3%	56*	100%	35*	-6%	-9%
COc1ccc(CNC(=O)C(c2ccco2)N(C(=O)c2ccccn2)c2ccccc2)cc1 (stereo unspecified)	-21%	84*	102%	38*	-6%	?
O=C(NNc1nc2cc3c(cc2s1)OCO3)c1ccc(F)cc1	-5%[8.37 µM]	68*	46%	24*	95%	?
COc1cc(/C=C2\N=C(c3c(-c4ccccc4)noc3C)OC2=O)ccc1OC(C)=O	-6%	-6	13µM*	-4	-5%	4%
COc1ccccc1CN1C(=O)C(C)ON=C1c1ccccc1F (stereo unspecified)	.	.	.	.	-4%	.
CC1CCCC(NC(=O)CSc2n[nH]c(=O)n2Cc2ccccc2)C1C (stereo unspecified)	1%	.	.	.	-1%	.
Oc1ccc2ccccc2c1CN1CCCCC1	-10%	.	.	.	-6%	.
COc1cccc(NC(=O)N2CCc3ccccc3C2)c1	10%	91*	125%	70*	-12%	5%
CCN1CCN(Cc2c(C(=O)N/N=C(\C)c3ccc(Cl)c(Cl)c3)nnn2-c2nonc2N)CC1	.	-4	?	-3	.	1%
CCCn1c(=O)c(C(=O)N/N=C/c2ccccc2F)c(O)c2ccccc21	14%	30	110%	13*	2%	39%
CCOC(=O)N1CCC(N2Cc3cccc(C(=O)Nc4ccc(N(CC)CC)cc4C)c3C2=O)CC1	-12%	-21	?	-4	-5%	0.74µM*
O=c1cc(-c2ccccc2)cc(-c2ccccc2)n1CCCO	?	.	9.3µM*	.	39%	?
CCOC(=O)c1cnc(-n2nc(C)cc2C)nc1Nc1ccccc1OC	.	-5	?	-5	.	?
COc1ccc(CC(=O)NNC(=O)c2ccccn2)cc1	-1%	64	?	12*	78%	?
COC(=O)/C=C/c1ccc2c(c1)OCO2	15%	83*	?	22*	7%	-2%
CCC(=O)c1ccc(OCCN2CCOCC2)cc1	20%	21	24%	11	2%	4%
CCOc1ccc(CCNC(=O)C(C)n2nc(C)c3c(C)n(-c4ccccc4)nc3c2=O)cc1 (stereo unspecified)	-29%	-4	?	-7	1%	13µM*
COc1ccccc1CNC(=O)CSc1ccccc1	6%	50*	-29%	19*	9%	26%
CC(C)CCNC(=O)C(CC(C)C)N(Cc1ccc2c(c1)OCO2)C(=O)c1snc(C(N)=O)c1N (stereo unspecified)	?	-9	?	-3	-6%	60%
CC(C)(C)NC(=O)c1cc(-c2ccc3c(c2)OCO3)nc2ccccc12	-5%	20	-12%	14	-7%	-4%
O=C(CN1CCN(S(=O)(=O)c2ccccc2)CC1)Nc1ccnn1C1CCCC1	3%	.	?	.	9%	-24%
CC(=O)N[C@H]1[C@H](O[C@@H]2c3ccc(c(Cl)c3)Oc3cc4cc(c3O[C@@H]3O[C@H](CO)[C@@H](O)[C@H](O)C3C)Oc3ccc(cc3Cl)C[C@H]3NC(=O)[C@@H](N)c5ccc(O)c(c5)Oc5cc(O)cc(c5)[C@H](NC3=O)C(=O)N[C@H]4C(=O)N[C@H]3C(=O)N[C@@H]2C(=O)N[C@@H](C(=O)O)c2cc(O)cc(O[C@H]4O[C@H](CO)[C@@H](O)C(O)[C@@H]4O)c2-c2cc3ccc2O)O[C@H](CO)[C@@H](O)[C@@H]1O (stereo partly specified)	.	.	-5%[12.8 µM]	.	.	?
O=Cc1cccc(OC(=O)c2ccc(Cl)cc2Cl)c1	.	51	.	26*	.	-21%
CCN(c1cccc(C)c1)c1nc2ccsc2c(=O)s1	-5%	-24	8%	-1	62%	8.3µM*
SMILES	HCV inhibitor	Shiga inhibitor	Pf growth 48h	Cycloheximide cs	AMA1-RON2 inh	Pf growth 96h
Cn1c(=O)c2c(nc(CN3CCC(C(N)=O)CC3)n2Cc2ccccc2Cl)n(C)c1=O	0%	2	4%	-3	-8%	?
CCCCN1CC(=O)N2[C@H](c3ccc(OC)cc3)[C@@H]3C(=O)N(CC)C(=O)[C@@H]3[C@]2(C)C1=O	-2%	7	-1%	0	14%	5%
COc1ccc(NC(=O)c2ccc(-c3ccccc3)cc2)cc1S(=O)(=O)N1CCOCC1	?	-8	0%	-1	-8%	-25%
Cc1cc(C)n(C(=O)CSc2nc3ccccc3o2)n1	17%	12	11%	18*	1%	?
Cc1cnc(C(=O)Nc2ccc3c(c2)CCC3)cn1	-7%	82*	198%	39*	6%	21%
O=C(c1ccc(=O)[nH]n1)N1CCc2ccccc2C1	17%	20	-4%	6	7%	-15%
Cn1c(N)c(C(=O)COC(=O)COc2ccc(Cl)cc2Cl)c(=O)n(C)c1=O	10%	.	.	.	-9%	.
COc1cccc(-c2nc(-c3ccc(NC(=O)c4cccs4)cc3)no2)c1	?	64*	16%	56*	7%	4.1µM*
N=c1c(C(=O)NC2CCCC2)cc2c(=O)n3ccccc3nc2n1Cc1ccccc1	?	-16	?	-1	0%	?
CCOC(=O)c1ccc(NCc2ccc3c(c2)OCO3)cc1	-15%	66*	31%	35*	11%	-9%
COc1ccc(N=C2NN=C(c3ccc4c(c3)OCCO4)CS2)cc1	?	6	.	21*	-26%	-84%
Nc1nc2cc3c(cc2cc1C(=O)NCc1ccc(F)cc1)OCO3	.	.	.	.	26%	.
COc1cc(SC)ccc1C(=O)OCC(=O)NCCNC(=O)COC(=O)c1ccc(SC)cc1OC	1%	-12	17%	-3	3%	-8%
C[C@H](CO)N1C[C@H](C)[C@@H](CN(C)S(=O)(=O)c2cccs2)Oc2ccc(NS(=O)(=O)c3ccc(F)cc3)cc2C1=O	-4%	.	.	.	-6%	.
O=C(OCC(=O)N1CCCCC1)c1ccccc1SCC(=O)N1CCCCC1	?	31	-4%	20*	1%	6%
O=C(CN(C(=O)CCC(=O)Nc1ccccn1)c1ccc2c(c1)OCCO2)NCCc1ccccc1	-14%	29	4%	12*	-1%	-6%
O=C(COC(=O)/C=C/c1ccc(Cl)cc1Cl)NCC1CCCO1 (stereo unspecified)	8%	.	.	.	-4%	.
CC1(C)SC(=S)N(/N=C/c2ccc(O)cc2)C1N(O)C(=O)Nc1ccc([N+](=O)[O-])cc1 (stereo unspecified)	?	29	?	-3	-17%	?
CN(C)S(=O)(=O)c1cccc(NC(=S)NN=C(Cc2ccccc2)Cc2ccccc2)c1	5%	27	-2%	19	66%	-28%
CCOc1ccc(OCc2cccc(C(=O)Nc3ccc(CN4CCCCC4)cc3)c2)cc1	?	87*	?	122*	-26%	?
Cc1cnc(-c2nc3ccccc3n2C(C(=O)NC(C)(C)C)c2ccncc2)cn1 (stereo unspecified)	.	.	.	.	-20%	.
N#C/C=C(/N)c1ccc(Br)cc1	19%	5	13µM*	9	-8%	10µM*
COc1ccc(-n2c(C)cc(C(=O)COC(=O)Cn3cnc4ccccc43)c2C)cc1	-1%	-2	13µM*	1	-25%	48%
CCOC(=O)N1CCC(N2Cc3cccc(C(=O)Nc4ccc(CC)cc4)c3C2=O)CC1	1%	18	.	-2	-5%	47%
COC(=O)CC1=C(C(=O)OC)[C@@H](c2ccccc2[N+](=O)[O-])C(C#N)=C(N)O1	17%	-9	-2%	-3	11%	?
COC(=O)CSc1nnc2n1C(C)(C)Cc1ccccc1-2	?	-8	1%	-1	8%	14%
